In PubChem BioAssay:

Assay: modulators of S6 phosphorylation in cells, primary screen, cell-based, A549, cytoblot, luminescence, serum-stimulated (AID 1158);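 further: serum-stimulated A549 lung adenocarcinoma cells; signal is phosphorylated S6 detected by cytoblot immunostaining with HRP secondary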
Details: A549 phospho-S6 cytoblot, 5 h, higher = more signal

| Structure (SMILES) | z-score |
| --- | --- |
| CCOC(=O)[C@H](CC(C)C)NC(=O)CCC1CC(OC(=O)NCc2cccc3ccccc23)CC2(CCCC(COC(=O)NCCC(C)C)O2)O1 (some centres not stated) | 2.49 |
| CCOC(=O)[C@H](CC(C)C)NC(=O)CCC1CC(OC(=O)NCc2cccc3ccccc23)CC2(CCCC(COC(=O)NCC3CCCCC3)O2)O1 (some centres not stated) | 1.64 |
| CCC=CCCC(OC(=O)c1ccc(Br)cc1)C1=CCCCC1=O (configuration not stated) | 0.86 |
| Cc1cc2c(nc1C)CCCCN2CC(C)ON=C[C@@H](C)[C@H](OCc1ccccc1)C(C)C (some centres not stated) | -0.732 |
| CCOC(=O)[C@H](Cc1ccccc1)NC(=O)CCC1CC(OC(=O)NCc2cccc3ccccc23)CC2(CCCC(COC(=O)NCCC(C)C)O2)O1 (some centres not stated) | 0.255 |
| Cc1ccc(S(=O)(=O)n2c3ccccc3c3nnc(C(=O)c4ccccc4)nc32)cc1 | 0.479 |
| COC(=O)NCC=Cc1nc(CCCO)co1 | -0.726 |
| Cc1ccc(S(=O)(=O)N[C@H]2COC(=O)CC=C[C@H](C)[C@@H](NS(=O)(=O)c3ccc(C)cc3)COC(=O)CC=C[C@@H]2C)cc1 | -1.01 |
| O=C1[C@H]2[C@H]3[C@H](O)[C@H](O)CC(=NOCc4ccccc4)[C@@H]3CC[C@H]2C(=O)N1C[C@@H]1CCCO1 | -0.0701 |
| CCCCC#C[C@@H]1C=C[C@H](OC(C)=O)[C@@H](COC(C)=O)O1 | -0.268 |
| Cc1cc2c(nc1C)CCCN2CC(O)CN1CCCc2nc(C)c(C)cc21 | -0.669 |
| C#CCCCON=C1C[C@@H](O)[C@@H](O)[C@@H]2[C@@H]3C(=O)N(CC)C(=O)[C@@H]3CC[C@@H]12 | -0.595 |
| CCOC(=O)CCN1C(=O)[C@H]2[C@H]3[C@H](O)[C@H](O)CC(=NNC(=O)OCc4ccccc4)[C@@H]3CC[C@H]2C1=O | 0.33 |
| CC(C)(C)N1C(=O)[C@H]2[C@H]3[C@H](O)[C@H](O)CC(=NOCc4ccccc4)[C@H]3CC[C@H]2C1=O | -0.371 |
| C[C@H]1COC(=O)[C@@H]2CCCN2C(=O)[C@@H](C)COC(=O)[C@H](Cc2ccccc2)NC1=O | 0.413 |
| O=C1[C@H]2[C@H]3[C@H](O)[C@H](O)CC(=NO[C@@H]4O[C@H](CO)[C@@H](O)[C@H](O)[C@H]4O)[C@H]3CC[C@H]2C(=O)N1c1cccc(Oc2ccccc2)c1 | -0.576 |
| CC(C)=CCCC(C)=CCON=C1C[C@@H](O)[C@@H](O)[C@@H]2[C@@H]3C(=O)N(Cc4ccccc4)C(=O)[C@@H]3CC[C@H]12 | -0.352 |
| CC(C)(C)N1C(=O)[C@H]2[C@H]3[C@H](O)[C@H](O)CC(=O)[C@H]3CC[C@H]2C1=O | 1.23 |
| COc1ccc(O[C@H]2C=C[C@@H](c3ccccc3)O[C@@H]2COC(=O)CCC(C)=NO[C@@H]2O[C@H](COC(C)=O)[C@@H](OC(C)=O)[C@H](OC(C)=O)[C@H]2OC(C)=O)cc1 | -1.01 |

| Structure (SMILES) | z-score |
| --- | --- |
| COc1ccc(COC(=O)NN=C2C[C@@H](O)[C@@H](O)[C@@H]3[C@@H]4C(=O)N(Cc5ccccc5)C(=O)[C@@H]4CC[C@H]23)cc1 | -0.411 |
| COc1cc(O)c(C(=O)C=Cc2ccc3c(c2)OCO3)c(OC)c1 | -0.523 |
| C#CCCCON=C1C[C@@H](O)[C@@H](O)[C@@H]2[C@@H]3C(=O)N(C(C)(C)C)C(=O)[C@@H]3CC[C@H]12 | -0.162 |
| O=C(NN=C1C[C@@H](O)[C@@H](O)[C@@H]2[C@@H]3C(=O)N(C[C@@H]4CCCO4)C(=O)[C@@H]3CC[C@H]12)OCc1ccccc1 | -0.249 |
| COc1cccc([C@H]2Oc3ccc(OC)cc3C(=NO[C@@H](C)c3cn([C@H](CO)Cc4ccccc4)nn3)[C@@H]2O)c1 | -0.15 |
| O=C1[C@H]2[C@H]3[C@H](O)[C@H](O)CC(=NOCc4ccccc4)[C@H]3CC[C@H]2C(=O)N1Cc1ccc2c(c1)OCO2 | -0.702 |
| CC(C)CON=C1C[C@@H](O)[C@@H](O)[C@@H]2[C@@H]3C(=O)N(C4CCCCC4)C(=O)[C@@H]3CC[C@H]12 | -0.545 |
| CC(C)(C)N1C(=O)[C@H]2[C@H]3[C@H](O)[C@H](O)CC(=NO[C@@H]4O[C@H](CO)[C@@H](O)[C@H](O)[C@H]4O)[C@H]3CC[C@H]2C1=O | -0.527 |
| COC(=O)[C@H](C)NC(=O)CCC1CC(OC(=O)NCCc2ccc(F)cc2)CC2(CCCC(COC(=O)NCCC(C)C)O2)O1 (some centres not stated) | 1.14 |
| CC(=O)Nc1ccc([C@@H]2N[C@H](C(=O)O)CC[C@H]2C)cc1 | 0.699 |
| COc1ccc(O[C@H]2C=C[C@@H](c3ccccc3)O[C@@H]2CON=C(C)C)cc1 | -0.807 |
| CO[C@H]1COC(=O)[C@@H](Cc2ccccc2)NC(=O)[C@@H](C)COC(=O)CCC[C@@H]1C | 0.781 |
| CCOC(=O)NN=C1C[C@@H](O)[C@@H](O)[C@@H]2[C@@H]3C(=O)N([C@@H](C)c4ccccc4)C(=O)[C@@H]3CC[C@H]12 | -0.34 |
| CO[C@H]1COC(=O)CCC[C@@H](C)[C@H](OC)COC(=O)[C@@H]2CCCN2C(=O)CC=C[C@@H]1C | -0.112 |
| COc1cccc([C@H]2Oc3ccc(OC)cc3C(=NOC(C)CN3CCCCc4nc(C)c(C)cc43)[C@@H]2O)c1 (some centres not stated) | -0.887 |
| O=C1[C@H]2[C@H]3[C@H](O)[C@H](O)CC(=NOC[C@@H](O)COCc4ccco4)[C@H]3CC[C@H]2C(=O)N1Cc1ccccc1 | 1.43 |
| COc1cccc([C@H]2Oc3ccc(OC)cc3C(=NOC[C@@H](O)[C@H]3O[C@@H]4OC(C)(C)O[C@@H]4[C@H]3O)[C@@H]2O)c1 | -0.512 |
| Cn1c(=O)n2n(c1=O)[C@H]1[C@H](O)[C@@H]3O[C@@H]3C(=NOCc3ccccc3)[C@H]1CC2 | -0.807 |
